Measurements taken from PMC12820563, “FoxP3 forms a head-to-head dimer in vivo and stabilizes its multimerization on adjacent microsatellites”.
Over roughly 16,000 sequences, “rpm ratio (pull-down/input)” has its median near 0.94; the highest 2% begin near 1.7. For the sample, the highest values were picked, then their nearest neighbours and some sequences at random.

These sequences were tested against T1, MBP-FoxP1dN (Mus musculus, UniProt P58462 326-579) (assay: PD-seq (MBP pull-down with sequencing); 20 mM Tris-HCl pH 7.5, 100 mM NaCl, 1.5 mM MgCl2, 0.4 uM protein, 0.1 uM dsDNA library, 30 min, room temperature, amylose pull-down; high values mean tight binding). Settings: protein: recombinant; tags: His6-MBP; chain copies: 2; dsDNA, one strand shown.
T1 sequence: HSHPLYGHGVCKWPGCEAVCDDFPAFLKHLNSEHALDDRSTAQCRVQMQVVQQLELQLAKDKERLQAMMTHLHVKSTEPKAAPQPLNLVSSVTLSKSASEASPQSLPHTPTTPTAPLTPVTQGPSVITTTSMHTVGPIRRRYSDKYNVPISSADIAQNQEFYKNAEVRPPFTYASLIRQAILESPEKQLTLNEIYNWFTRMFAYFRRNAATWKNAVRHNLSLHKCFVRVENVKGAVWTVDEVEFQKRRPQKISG
Outline: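 A degenerate double-stranded DNA library, filled in with Klenow, was added at 0.1 µM to 0.4 µM His6-MBP-tagged mouse FoxP3 or FoxP1 fragment lacking the N-terminus, expressed in E. coli. Incubation lasted 30 min at room temperature in Tris pH 7.5 buffer with NaCl and MgCl2, after which complexes were collected on amylose resin, washed three times, digested with proteinase K to free the DNA, barcoded by PCR and sequenced by Illumina. Binding is the pooled-replicate reads-per-million enrichment of pull-down over input.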

| Sequence | binding signal |
| --- | --- |
| GATGATTGTTCTCCCAGCTGATGAATTCGGTAAATCGAGTAAACAAATTTTCCTAATCTTTCTGTTCAAGCGCCATCTAC | 1.22 RPM ratio (pull-down/input) |
| GATGATTGTTCTCCCAGCTGATGAATTGTTCGAGTCGAGTAAACAAATTTTCCTAATCTTTCTGTTCAAGCGCCATCTAC | 1.05 RPM ratio (pull-down/input) |
| GATGATTGTTCTCCCAGCTGATGAATTATGATTATCGAGTAAACAAATTTTCCTAATCTTTCTGTTCAAGCGCCATCTAC | 1.51 RPM ratio (pull-down/input) |
| GATGATTGTTCTCCCAGCTGATGAATTTGTATTGTCGAGTAAACAAATTTTCCTAATCTTTCTGTTCAAGCGCCATCTAC | 2.88 RPM ratio (pull-down/input) |
| GATGATTGTTCTCCCAGCTGATGAATTTTGGTTATCGAGTAAACAAATTTTCCTAATCTTTCTGTTCAAGCGCCATCTAC | 1.17 RPM ratio (pull-down/input) |
| GATGATTGTTCTCCCAGCTGATGAATTCTTATTATCGAGTAAACAAATTTTCCTAATCTTTCTGTTCAAGCGCCATCTAC | 1.6 RPM ratio (pull-down/input) |
| GATGATTGTTCTCCCAGCTGATGAATTTCTTATTTCGAGTAAACAAATTTTCCTAATCTTTCTGTTCAAGCGCCATCTAC | 1.07 RPM ratio (pull-down/input) |
| GATGATTGTTCTCCCAGCTGATGAATTACTAAGGTCGAGTAAACAAATTTTCCTAATCTTTCTGTTCAAGCGCCATCTAC | 1.03 RPM ratio (pull-down/input) |
| GATGATTGTTCTCCCAGCTGATGAATTCGGCTCCTCGAGTAAACAAATTTTCCTAATCTTTCTGTTCAAGCGCCATCTAC | 0.747 RPM ratio (pull-down/input) |
| GATGATTGTTCTCCCAGCTGATGAATTGGTGGTGTCGAGTAAACAAATTTTCCTAATCTTTCTGTTCAAGCGCCATCTAC | 0.948 RPM ratio (pull-down/input) |
| GATGATTGTTCTCCCAGCTGATGAATTGGTTATTTCGAGTAAACAAATTTTCCTAATCTTTCTGTTCAAGCGCCATCTAC | 1.13 RPM ratio (pull-down/input) |
| GATGATTGTTCTCCCAGCTGATGAATTTATGGGATCGAGTAAACAAATTTTCCTAATCTTTCTGTTCAAGCGCCATCTAC | 0.919 RPM ratio (pull-down/input) |
| GATGATTGTTCTCCCAGCTGATGAATTGATGTTATCGAGTAAACAAATTTTCCTAATCTTTCTGTTCAAGCGCCATCTAC | 2.17 RPM ratio (pull-down/input) |
| GATGATTGTTCTCCCAGCTGATGAATTGCTGAGATCGAGTAAACAAATTTTCCTAATCTTTCTGTTCAAGCGCCATCTAC | 0.969 RPM ratio (pull-down/input) |
| GATGATTGTTCTCCCAGCTGATGAATTTGATAGCTCGAGTAAACAAATTTTCCTAATCTTTCTGTTCAAGCGCCATCTAC | 0.868 RPM ratio (pull-down/input) |
| GATGATTGTTCTCCCAGCTGATGAATTCCACAGTTCGAGTAAACAAATTTTCCTAATCTTTCTGTTCAAGCGCCATCTAC | 0.831 RPM ratio (pull-down/input) |
| GATGATTGTTCTCCCAGCTGATGAATTTGTAAGATCGAGTAAACAAATTTTCCTAATCTTTCTGTTCAAGCGCCATCTAC | 1.09 RPM ratio (pull-down/input) |
| GATGATTGTTCTCCCAGCTGATGAATTACGATAGTCGAGTAAACAAATTTTCCTAATCTTTCTGTTCAAGCGCCATCTAC | 1.01 RPM ratio (pull-down/input) |
| GATGATTGTTCTCCCAGCTGATGAATTGACAGGATCGAGTAAACAAATTTTCCTAATCTTTCTGTTCAAGCGCCATCTAC | 1.1 RPM ratio (pull-down/input) |
| GATGATTGTTCTCCCAGCTGATGAATTGTTGTCCTCGAGTAAACAAATTTTCCTAATCTTTCTGTTCAAGCGCCATCTAC | 2.28 RPM ratio (pull-down/input) |
| GATGATTGTTCTCCCAGCTGATGAATTGCCGTAATCGAGTAAACAAATTTTCCTAATCTTTCTGTTCAAGCGCCATCTAC | 1.39 RPM ratio (pull-down/input) |
| GATGATTGTTCTCCCAGCTGATGAATTGAAAGCCTCGAGTAAACAAATTTTCCTAATCTTTCTGTTCAAGCGCCATCTAC | 0.795 RPM ratio (pull-down/input) |
| GATGATTGTTCTCCCAGCTGATGAATTCATGATGTCGAGTAAACAAATTTTCCTAATCTTTCTGTTCAAGCGCCATCTAC | 1.21 RPM ratio (pull-down/input) |
| GATGATTGTTCTCCCAGCTGATGAATTGTTTGGTTCGAGTAAACAAATTTTCCTAATCTTTCTGTTCAAGCGCCATCTAC | 1.81 RPM ratio (pull-down/input) |
| GATGATTGTTCTCCCAGCTGATGAATTTGTTTCCTCGAGTAAACAAATTTTCCTAATCTTTCTGTTCAAGCGCCATCTAC | 1.49 RPM ratio (pull-down/input) |

| Sequence | binding signal |
| --- | --- |
| GATGATTGTTCTCCCAGCTGATGAATTATTAACCTCGAGTAAACAAATTTTCCTAATCTTTCTGTTCAAGCGCCATCTAC | 1.06 RPM ratio (pull-down/input) |
| GATGATTGTTCTCCCAGCTGATGAATTTGTAACATCGAGTAAACAAATTTTCCTAATCTTTCTGTTCAAGCGCCATCTAC | 1.45 RPM ratio (pull-down/input) |
| GATGATTGTTCTCCCAGCTGATGAATTTACTTTATCGAGTAAACAAATTTTCCTAATCTTTCTGTTCAAGCGCCATCTAC | 1.46 RPM ratio (pull-down/input) |
| GATGATTGTTCTCCCAGCTGATGAATTCTTTTGCTCGAGTAAACAAATTTTCCTAATCTTTCTGTTCAAGCGCCATCTAC | 0.898 RPM ratio (pull-down/input) |
| GATGATTGTTCTCCCAGCTGATGAATTTTCTGTGTCGAGTAAACAAATTTTCCTAATCTTTCTGTTCAAGCGCCATCTAC | 0.968 RPM ratio (pull-down/input) |
| GATGATTGTTCTCCCAGCTGATGAATTTCTGACATCGAGTAAACAAATTTTCCTAATCTTTCTGTTCAAGCGCCATCTAC | 0.96 RPM ratio (pull-down/input) |
| GATGATTGTTCTCCCAGCTGATGAATTTTGTTGTTCGAGTAAACAAATTTTCCTAATCTTTCTGTTCAAGCGCCATCTAC | 2.84 RPM ratio (pull-down/input) |
| GATGATTGTTCTCCCAGCTGATGAATTGATGACGTCGAGTAAACAAATTTTCCTAATCTTTCTGTTCAAGCGCCATCTAC | 1.06 RPM ratio (pull-down/input) |
| GATGATTGTTCTCCCAGCTGATGAATTGTAAACATCGAGTAAACAAATTTTCCTAATCTTTCTGTTCAAGCGCCATCTAC | 2.78 RPM ratio (pull-down/input) |
| GATGATTGTTCTCCCAGCTGATGAATTATTTTTATCGAGTAAACAAATTTTCCTAATCTTTCTGTTCAAGCGCCATCTAC | 1.4 RPM ratio (pull-down/input) |
| GATGATTGTTCTCCCAGCTGATGAATTTGGTTAGTCGAGTAAACAAATTTTCCTAATCTTTCTGTTCAAGCGCCATCTAC | 0.953 RPM ratio (pull-down/input) |
| GATGATTGTTCTCCCAGCTGATGAATTTAGTATTTCGAGTAAACAAATTTTCCTAATCTTTCTGTTCAAGCGCCATCTAC | 1.24 RPM ratio (pull-down/input) |
| GATGATTGTTCTCCCAGCTGATGAATTTAGGAGATCGAGTAAACAAATTTTCCTAATCTTTCTGTTCAAGCGCCATCTAC | 0.968 RPM ratio (pull-down/input) |
| GATGATTGTTCTCCCAGCTGATGAATTCAATGAATCGAGTAAACAAATTTTCCTAATCTTTCTGTTCAAGCGCCATCTAC | 0.93 RPM ratio (pull-down/input) |
| GATGATTGTTCTCCCAGCTGATGAATTATTTATGTCGAGTAAACAAATTTTCCTAATCTTTCTGTTCAAGCGCCATCTAC | 1.83 RPM ratio (pull-down/input) |
| GATGATTGTTCTCCCAGCTGATGAATTAGCTCAGTCGAGTAAACAAATTTTCCTAATCTTTCTGTTCAAGCGCCATCTAC | 0.833 RPM ratio (pull-down/input) |
| GATGATTGTTCTCCCAGCTGATGAATTACTAATATCGAGTAAACAAATTTTCCTAATCTTTCTGTTCAAGCGCCATCTAC | 1.73 RPM ratio (pull-down/input) |
| GATGATTGTTCTCCCAGCTGATGAATTGGATTCTTCGAGTAAACAAATTTTCCTAATCTTTCTGTTCAAGCGCCATCTAC | 0.813 RPM ratio (pull-down/input) |
| GATGATTGTTCTCCCAGCTGATGAATTGGTATTCTCGAGTAAACAAATTTTCCTAATCTTTCTGTTCAAGCGCCATCTAC | 1.02 RPM ratio (pull-down/input) |
| GATGATTGTTCTCCCAGCTGATGAATTCTGGAGATCGAGTAAACAAATTTTCCTAATCTTTCTGTTCAAGCGCCATCTAC | 0.812 RPM ratio (pull-down/input) |
| GATGATTGTTCTCCCAGCTGATGAATTACTATTGTCGAGTAAACAAATTTTCCTAATCTTTCTGTTCAAGCGCCATCTAC | 2.38 RPM ratio (pull-down/input) |
| GATGATTGTTCTCCCAGCTGATGAATTGGTGTAATCGAGTAAACAAATTTTCCTAATCTTTCTGTTCAAGCGCCATCTAC | 1.49 RPM ratio (pull-down/input) |
| GATGATTGTTCTCCCAGCTGATGAATTTGGTTATTCGAGTAAACAAATTTTCCTAATCTTTCTGTTCAAGCGCCATCTAC | 1.15 RPM ratio (pull-down/input) |
| GATGATTGTTCTCCCAGCTGATGAATTTTCAACATCGAGTAAACAAATTTTCCTAATCTTTCTGTTCAAGCGCCATCTAC | 1.14 RPM ratio (pull-down/input) |
